# PubChem BioAssay (NCI)
# The panel holds about 79,000 compounds, 15% with a hit somewhere; the sample as a whole holds those more often. Unmarked numbers belong to inactive results. Calls of active or inactive are those of the source. No stated cut-off is given here; in the data, active means growth inhibition above about 70%; inactive means the rest.
# Legend:
# [1] = NCI Yeast Anticancer Drug Screen. Data for the mec2-1 strain (AID 157); conditions: S. cerevisiae mec2-1 strain, hits give high values
# Summary of the method: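 Cells of the genetically defined mec2-1 yeast strain are incubated with test compound. Inhibition of growth is calculated against vehicle-treated controls.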
# [2] = NCI Yeast Anticancer Drug Screen. Data for the rad14 strain (AID 159);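 further: 0% = growth of vehicle-treated control cultures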; conditions: S. cerevisiae rad14 strain growth inhibition, hits give high values
# Summary of the method: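 Compound-treated yeast with a defined DNA-repair lesion; growth inhibition normalised to vehicle-treated cultures.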
# [3] = NCI Yeast Anticancer Drug Screen. Data for the sgs1 mgt1 strain (AID 161);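 further: 0% = growth of cultures given vehicle only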; conditions: S. cerevisiae sgs1 mgt1 strain, hits give high values
# Summary of the method: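 Read-out: growth inhibition vs vehicle controls. Cells: mutant yeast strain deficient in DNA damage repair.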
# [4] = NCI Yeast Anticancer Drug Screen. Data for the CLN2oe strain (AID 163);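 further: 0% = growth of vehicle-only control cultures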; conditions: S. cerevisiae CLN2oe strain, hits give high values
# Summary of the method: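 Strain altered in cell-cycle control, incubated with compound; growth compared to solvent-treated controls.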
# [5] = NCI Yeast Anticancer Drug Screen. Data for the bub3 strain (AID 167); conditions: S. cerevisiae bub3 mutant strain, hits give high values
# Summary of the method: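 Growth of a checkpoint-deficient yeast mutant is measured after compound exposure. Values represent inhibition relative to vehicle.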
# [6] = NCI Yeast Anticancer Drug Screen. Data for the wt2 strain (AID 169);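 further: 0% = growth of vehicle-treated yeast cultures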; conditions: S. cerevisiae wt2 strain growth inhibition, hits give high values
# Summary of the method: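 Steps: yeast strain treated with compound; growth recorded; inhibition calculated relative to cultures given vehicle alone.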
# [7] = NCI Yeast Anticancer Drug Screen. Data for the mlh1 strain (AID 171);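 further: 0% = growth of vehicle-treated control cultures of the same strain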; conditions: S. cerevisiae mlh1 strain growth inhibition, hits give high values
# Summary of the method: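 Yeast screen: mutant strain plus compound, growth scored against vehicle control wells.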
# [8] = NCI Yeast Anticancer Drug Screen. Data for the sgs1 strain (AID 173);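 further: 0% = growth of vehicle-only control cultures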; conditions: S. cerevisiae sgs1 mutant, hits give high values
# Summary of the method: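 Inhibition of yeast growth served as the measure. The mutant strain was treated with each compound, and growth was normalised to cultures receiving vehicle alone.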
# [9] = NCI Yeast Anticancer Drug Screen. Data for the mlh1 rad18 strain (AID 175); conditions: S. cerevisiae mlh1 rad18 strain growth inhibition, hits give high values
# Summary of the method: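 Compound-treated yeast growth, normalised to vehicle controls. Strain bears defined DNA repair mutations.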
# [10] = NCI Yeast Anticancer Drug Screen. Data for the rad18 strain (AID 177); conditions: S. cerevisiae rad18 mutant growth inhibition, hits give high values
# Summary of the method: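 Inhibition values reflect reduced yeast growth compared with vehicle-treated controls, using a strain engineered with a DNA damage repair defect.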
# [11] = NCI Yeast Anticancer Drug Screen. Data for the wt1 strain (AID 149);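 further: 0% = growth of vehicle-treated wt1 cultures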; conditions: S. cerevisiae wt1 strain (SPY 50644) growth inhibition, hits give high values
# Summary of the method: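 Readout: yeast growth inhibition, normalised to vehicle controls, in the wt1 strain exposed to test compounds.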
# [12] = NCI Yeast Anticancer Drug Screen. Data for the rad50EPP+ strain (AID 151);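 further: 0% = growth of vehicle-treated control cultures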; conditions: S. cerevisiae rad50 mutant strain, hits give high values
# Summary of the method: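 Strain rad50EPP+; compound exposure; % growth inhibition vs vehicle.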
# [13] = NCI Yeast Anticancer Drug Screen. Data for the mgt1 strain (AID 153); conditions: S. cerevisiae mgt1 mutant growth inhibition, hits give high values
# Summary of the method: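 Read-out: yeast growth inhibition vs vehicle control. Strain mgt1, drawn from a panel altered in DNA damage repair or cell cycle control.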
# [14] = NCI Yeast Anticancer Drug Screen. Data for the rad50 strain (AID 155);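 further: 0% = growth of vehicle-only cultures of the same strain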; conditions: S. cerevisiae rad50 strain growth inhibition, hits give high values
# Summary of the method: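 Compounds were tested on a yeast strain with an engineered DNA damage repair alteration; the reported value is growth inhibition normalised to vehicle treatment.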
# [15] = NCI Yeast Anticancer Drug Screen. Data for the cln2 rad14 strain (AID 165);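 further: 0% = growth equal to vehicle treated cultures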; conditions: S. cerevisiae cln2 rad14 strain, hits give high values
# Summary of the method: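 The screen exposed genetically defined yeast (cln2 rad14) to test compounds and scored growth inhibition relative to vehicle-treated controls.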
# [16] = at 5.0 µM (retest, dose inferred, filed as 0.5)
# [17] = at 50.0 µM (retest, dose inferred, filed as 5.0)
smiles,measurement,setting,value
CCCCCCCCCC/C=C\CC(=O)O,growth inhibition,[1]; at 100.0 µM,99% (active)
same,growth inhibition,[2]; at 1.2 µM,0%
same,growth inhibition,[2]; at 3.7 µM,1%
same,growth inhibition,[2]; at 11.0 µM,9%
same,growth inhibition,[2]; at 33.0 µM,33%
same,growth inhibition,[2]; at 100.0 µM,99% (active)
same,growth inhibition,[3]; [16],-1%
same,growth inhibition,[3]; [17],89% (active)
same,growth inhibition,[3]; at 50.0 µM,6.35%
same,growth inhibition,[4]; at 1.2 µM,-3%
same,growth inhibition,[4]; at 3.7 µM,-1%
same,growth inhibition,[4]; at 11.0 µM,-1%
same,growth inhibition,[4]; at 33.0 µM,-5%
same,growth inhibition,[4]; at 100.0 µM,73% (active)
same,growth inhibition,[5]; at 1.2 µM,-2%
same,growth inhibition,[5]; at 3.7 µM,-4%
same,growth inhibition,[5]; [16],1%
same,growth inhibition,[5]; at 11.0 µM,-8%
same,growth inhibition,[5]; at 33.0 µM,-3%
same,growth inhibition,[5]; [17],1%
same,growth inhibition,[5]; at 50.0 µM,36.1%
same,growth inhibition,[5]; at 100.0 µM,98% (active)
same,growth inhibition,[6]; at 1.2 µM,-2%
same,growth inhibition,[6]; at 3.7 µM,6%
same,growth inhibition,[6]; at 11.0 µM,-3%
same,growth inhibition,[6]; at 33.0 µM,3%
same,growth inhibition,[6]; at 100.0 µM,98% (active)
same,growth inhibition,[7]; at 1.2 µM,0%
same,growth inhibition,[7]; at 3.7 µM,-4%
same,growth inhibition,[7]; at 11.0 µM,-3%
same,growth inhibition,[7]; at 33.0 µM,11%
same,growth inhibition,[7]; at 100.0 µM,99% (active)
same,growth inhibition,[8]; at 1.2 µM,-3%
same,growth inhibition,[8]; at 3.7 µM,-2%
same,growth inhibition,[8]; at 11.0 µM,2%
same,growth inhibition,[8]; at 33.0 µM,31%
same,growth inhibition,[8]; at 100.0 µM,99% (active)
same,growth inhibition,[9]; [16],4%
same,growth inhibition,[9]; [17],87% (active)
same,growth inhibition,[9]; at 50.0 µM,-21.2%
same,growth inhibition,[10]; at 1.2 µM,-3%
same,growth inhibition,[10]; at 3.7 µM,2%
same,growth inhibition,[10]; at 11.0 µM,-1%
same,growth inhibition,[10]; at 33.0 µM,48%
same,growth inhibition,[10]; at 100.0 µM,99% (active)
N#C/C(=C1C=C/C(=N\O)C(Cl)=C\1)c1ccccc1,growth inhibition,[11]; at 1.2 µM,-2%
same,growth inhibition,[11]; at 3.7 µM,-5%
same,growth inhibition,[11]; at 11.0 µM,2%
same,growth inhibition,[11]; at 33.0 µM,0%
same,growth inhibition,[11]; at 100.0 µM,3%
same,growth inhibition,[12]; at 1.2 µM,2%
same,growth inhibition,[12]; at 3.7 µM,16%
same,growth inhibition,[12]; at 11.0 µM,26%
same,growth inhibition,[12]; at 33.0 µM,21%
same,growth inhibition,[12]; at 100.0 µM,24%
same,growth inhibition,[13]; at 1.2 µM,-3%
same,growth inhibition,[13]; at 3.7 µM,1%
same,growth inhibition,[13]; at 11.0 µM,3%
same,growth inhibition,[13]; at 33.0 µM,5%
same,growth inhibition,[13]; at 100.0 µM,10%
same,growth inhibition,[14]; at 1.2 µM,0%
same,growth inhibition,[14]; at 3.7 µM,3%
same,growth inhibition,[14]; [16],24%
same,growth inhibition,[14]; at 11.0 µM,8%
same,growth inhibition,[14]; at 33.0 µM,13%
same,growth inhibition,[14]; [17],76% (active)
same,growth inhibition,[14]; at 50.0 µM,55.8%
same,growth inhibition,[14]; at 100.0 µM,14%
same,growth inhibition,[1]; at 1.2 µM,-1%
same,growth inhibition,[1]; at 3.7 µM,0%
same,growth inhibition,[1]; [16],-11%
same,growth inhibition,[1]; at 11.0 µM,2%
same,growth inhibition,[1]; at 33.0 µM,5%
same,growth inhibition,[1]; [17],36%
same,growth inhibition,[1]; at 50.0 µM,43%
same,growth inhibition,[1]; at 100.0 µM,14%
same,growth inhibition,[2]; at 1.2 µM,2%
same,growth inhibition,[2]; at 3.7 µM,8%
same,growth inhibition,[2]; at 11.0 µM,15%
same,growth inhibition,[2]; at 33.0 µM,17%
same,growth inhibition,[2]; at 100.0 µM,26%
same,growth inhibition,[3]; [16],52%
same,growth inhibition,[3]; [17],85% (active)
same,growth inhibition,[3]; at 50.0 µM,40.1%
same,growth inhibition,[15]; [16],12%
same,growth inhibition,[15]; [17],46%
same,growth inhibition,[15]; at 50.0 µM,-43.9%
same,growth inhibition,[5]; at 1.2 µM,-1%
same,growth inhibition,[5]; at 3.7 µM,2%
same,growth inhibition,[5]; [16],37%
same,growth inhibition,[5]; at 11.0 µM,4%
same,growth inhibition,[5]; at 33.0 µM,14%
same,growth inhibition,[5]; [17],71% (active)
same,growth inhibition,[5]; at 50.0 µM,72.7% (active)
same,growth inhibition,[5]; at 100.0 µM,16%
same,growth inhibition,[6]; at 1.2 µM,-13%
same,growth inhibition,[6]; at 3.7 µM,-11%
same,growth inhibition,[6]; at 11.0 µM,-9%
same,growth inhibition,[6]; at 33.0 µM,-9%
same,growth inhibition,[6]; at 100.0 µM,-1%
same,growth inhibition,[7]; at 1.2 µM,-4%
same,growth inhibition,[7]; at 3.7 µM,4%
same,growth inhibition,[7]; at 11.0 µM,7%
same,growth inhibition,[7]; at 33.0 µM,10%
same,growth inhibition,[7]; at 100.0 µM,23%
same,growth inhibition,[8]; at 1.2 µM,-3%
same,growth inhibition,[8]; at 3.7 µM,7%
same,growth inhibition,[8]; at 11.0 µM,6%
same,growth inhibition,[8]; at 33.0 µM,16%
same,growth inhibition,[8]; at 100.0 µM,33%
same,growth inhibition,[9]; [16],45%
same,growth inhibition,[9]; [17],87% (active)
same,growth inhibition,[9]; at 50.0 µM,80.7% (active)
same,growth inhibition,[10]; at 1.2 µM,-1%
same,growth inhibition,[10]; at 3.7 µM,1%
same,growth inhibition,[10]; at 11.0 µM,-2%
same,growth inhibition,[10]; at 33.0 µM,2%
same,growth inhibition,[10]; at 100.0 µM,13%
